Source: PubChem BioAssay (National Center for Advancing Translational Sciences (NCATS))
ALOX15B inhib: qHTS Assay for Inhibitors of 15-hLO-2 (15-human lipoxygenase 2); 110,000 tested, 0.56% active; AID 881, 2007; purified 15hLO-2, xylenol orange hydroperoxide absorbance; Potency, µM (doses to about 57.1 µM), for inactives: at the highest dose activity change, negative = inhibition, hits mostly inhibitors; Polyunsaturated fatty acid lipoxygenase ALOX15B (Homo sapiens), O15296; further: potency means the concentration at half of the fitted maximal effect; nearly all actives have a fitted effect of over 60% in size
Target sequence (O15296 whole entry, looked up): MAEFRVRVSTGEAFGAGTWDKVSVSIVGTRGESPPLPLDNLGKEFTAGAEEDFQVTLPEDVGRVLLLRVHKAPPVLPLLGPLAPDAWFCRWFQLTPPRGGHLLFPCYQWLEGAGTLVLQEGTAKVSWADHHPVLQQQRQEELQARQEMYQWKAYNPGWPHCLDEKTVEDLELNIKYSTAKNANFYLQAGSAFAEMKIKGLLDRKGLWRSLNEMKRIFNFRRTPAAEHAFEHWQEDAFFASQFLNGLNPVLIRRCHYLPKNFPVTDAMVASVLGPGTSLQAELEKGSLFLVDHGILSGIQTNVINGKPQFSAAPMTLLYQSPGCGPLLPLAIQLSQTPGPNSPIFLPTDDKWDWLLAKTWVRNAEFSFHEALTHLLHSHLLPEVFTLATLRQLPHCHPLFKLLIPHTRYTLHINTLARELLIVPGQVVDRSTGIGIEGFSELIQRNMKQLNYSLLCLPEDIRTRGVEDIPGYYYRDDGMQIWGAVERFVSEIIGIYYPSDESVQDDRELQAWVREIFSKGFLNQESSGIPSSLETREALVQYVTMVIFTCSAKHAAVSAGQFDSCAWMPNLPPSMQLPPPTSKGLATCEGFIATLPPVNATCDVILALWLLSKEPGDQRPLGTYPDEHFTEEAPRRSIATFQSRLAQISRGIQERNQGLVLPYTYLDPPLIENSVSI
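Enzyme 50 nM, AA 45 uM, 25 mM Hepes pH 7.5 + 0.01% Triton X-100; cpd preinc 15 min RT, rxn 90 min RT; stop/detect with 200 uM XO + 300 uM Fe(II) in 50 mM H2SO4, 30 min; A573/A405.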
ALOX12 inhib: qHTS Assay for Inhibitors of 12-hLO (12-human lipoxygenase); purified 12-hLO, xylenol orange hydroperoxide absorbance; Potency, µM (series often up to 57.1 µM), without a hit: at the highest dose activity change, negative = inhibition, actives largely listed as inhibitors; 150,000 tested, 0.12% active; AID 1452, 2008; further: potency means the concentration at half of the fitted maximal effect; nearly all actives have a fitted effect of over 55% in size
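Xylenol orange chromogenic assay: hydroperoxide from 12hLO oxidises Fe(II), giving red-shifted Fe(III)-XO absorbance. Conditions: 150 nM enzyme, 40 uM arachidonic acid, 25 mM Hepes pH 7.0, 0.01% Triton X-100, 30 min, room temperature.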
PNC assembly inh: High Content Assay for Compounds that inhibit the Assembly of the Perinucleolar Compartment; PC3M PTB-GFP, PNC prevalence imaging, 16 h; active compounds read low; activity change (PNC), negative = inhibition, % at 10 µM; AID 2417, 2010; 140,000 tested, 3.1% active;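 active means readout at or below -70, meaning at least 70% loss of cells showing the perinucleolar compartment, a nuclear body marking cancer cells; inconclusive means readout between -30 and a set limit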;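 further: plate controls were DMSO wells for no effect and camptothecin positive control wells for full effect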
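Compounds are pinned in duplicate onto adhered PC3M cells stably expressing GFP-tagged PTB and incubated 16 h at 37 C. Cells are then fixed, nuclei stained with Hoechst, and PNC-positive cells counted.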
An asterisk follows results filed as active; ? = inconclusive; · = no result given; [ ] = another dose, or the depositor's remark. Only some compounds are listed: those with a hit (about 3.2% of all), similar ones and a draw of the others. Unless noted, the call rests on the fitted dose curve; in most records, active means well fitted curve in the direction sought with a large enough effect; inconclusive means small, poorly fitted or top-dose-only effect, or another doubt; inactive means no such curve, though single readings can be large; an effect the other way counts as inactive or inconclusive. Unless noted, on the % scale 0 is the no-effect control and ±100 the full control effect.

SMILES	ALOX15B inhib	ALOX12 inhib	PNC assembly inh
O=C(NCc1cccnc1)C1CC(=O)N(C2CCCCC2)C1 (stereo unspecified)	-2.3%	5.6%	-16.7
Cc1cc(/C=N/n2cnnc2)c(O)c([N+](=O)[O-])c1	·	-1.0%	-118.2*
N#CC1=C2SCN(Cc3ccccc3)CN2C(=O)CC1c1ccccc1F (stereo unspecified)	-27.7%	-14.1%	-8.9
CCOC(=O)C1CSC(Cc2ccc(OCc3ccc([N+](=O)[O-])cc3)cc2)N1 (stereo unspecified)	9.4%	-8.1%	·
COc1cc(OC)cc(C(=O)NC(=S)NCCc2ccccc2)c1	7.94µM*	3.98µM*	33.1
COCC(=O)N1CCC2(CC1)CN(Cc1ccccc1OC)C2	7.3%	0.5%	·
CCCCn1c(=O)n(CC(=O)Nc2ccc(OC)c(Cl)c2)c(=O)c2c1nc(CO)n2CCC	-2.4%	6.8%	11.6
COC(=O)CN(c1c(C)cccc1C)S(C)(=O)=O	-7.2%	4.0%	-86.1*
O=C1CC(N2CCCN(C3CC(=O)N(c4ccc(F)cc4)C3=O)CC2)C(=O)N1c1ccc(F)cc1 (stereo unspecified)	-18.4%	-1.9%	-12.8
Oc1ccc(Cc2nccc3cc(O)c(O)cc23)cc1O	-27.5%[11.4 µM]	-6.6%[11.4 µM]	·
CCOc1ccc2c3c(c(=O)oc2c1OCC)CCCC3	-2.7%	-0.5%	?
CC(C)C[C@@H](CC(=O)N[C@H](CC(=O)N[C@@H]1CCCC[C@H]1C(=O)N[C@H](CC(=O)N[C@@H](CCC(=O)O)CC(=O)O)CC(C)C)C(C)C)NC(=O)[C@@H]1CCCC[C@H]1N	·	-1.0%	·
CCN1CCCC1Cn1c(-c2ccccc2)nc2c(N(CCOC)CCOC)nc(C)nc21 (stereo unspecified)	6.8%	0.4%	·
COC(=O)C(NC(=O)c1ccco1)(Nc1cc(C)ccn1)C(F)(F)F (stereo unspecified)	·	-0.1%	-100.0*
O=C(NC(Cc1cc(=O)[nH]c2ccccc12)C(=O)O)c1ccc(Cl)cc1 (stereo unspecified)	-5.4%	1.1%	·
Cc1nc(CCN2C(=O)c3ccccc3C2=O)cs1	7.4%	0.6%	-111.1*
CN1CCC[C@@H]1c1cccnc1.O=C(O)c1ccccc1O.O=C([OH2+])c1ccccc1O.O=C([OH2+])c1ccccc1O.O=C([OH2+])c1ccccc1O.[Mn]	2.1%[11.4 µM]	-6.9%[11.4 µM]	·
Cn1cccc1Cc1nnc(SCC(=O)N2CCCC2)n1CCc1ccccc1	-6.2%	0.9%	-15.1
CC(=O)c1cccc(NS(=O)(=O)c2cccc(C(=O)O)c2)c1	·	-2.2%	·
CCCCCCCCCCCCCCCC(=O)NC[C@@H](COP(=O)([O-])OCC[N+](C)(C)C)OCC	-21.0%	17.8%	·
CCN(CC)CCCn1c(-c2ccccc2)nc2c(N3CCOCC3)nc(C)nc21	6.9%	0.8%	·
CCCCCCCC[n+]1cccc(C(=O)N(CC)CC)c1	·	-1.5%	-123.8*
COc1ccc(/C(C)=N\Nc2nc(-c3ccccc3)cc(=O)[nH]2)cc1	·	-3.2%	-4.7
COc1ccc(S(=O)(=O)NC(CC(=O)N2CCc3ccccc32)c2ccco2)cc1 (stereo unspecified)	-1.6%	-1.3%	-82.0*
O=C(Nc1ccccc1)N(CCCN1CCOCC1)Cc1ccccc1F	0.5%	0.7%	-108.9*
SMILES	ALOX15B inhib	ALOX12 inhib	PNC assembly inh
Cc1ccccc1Nc1cccc2nonc12	·	-2.2%	-99.4*
O=C(Oc1ccc2c(c1)OCO2)c1ccc(F)cc1Cl	5.5%	-27.7%	-108.7*
CCOC(=O)c1oc2ccc(CNC(C)(C)C)c(Cl)c2c1C	·	-11.1%	-118.9*
Cc1noc(C)c1-c1cncnc1Nc1ccccc1	-25.5%	·	·
COC(=O)c1ccccc1NC(=O)c1ccccc1SC	·	-7.1%	18.2
O=S(=O)(c1cc(Cl)cc(Cl)c1)N1CCCC1c1nc2ccccc2s1 (stereo unspecified)	·	0.9%	-100.0*
NC(=S)N=Nc1c(O)n(Cc2ccccc2)c2ccccc12	·	1.5%	-100.0*
CCOC(=O)c1ccccc1NC(=O)c1cccnc1	·	2.8%	?
CCc1ccc2[nH]c(=O)c(CN(CCN3CCOCC3)C(=O)Nc3ccccc3F)cc2c1	29.0%	-0.3%	-86.0*
COCCCNC(=O)C1CCCN(S(C)(=O)=O)C1 (stereo unspecified)	·	-0.7%	35.4
CCOC(=O)C1CCN(S(=O)(=O)c2ccc(OCC(=O)OC)cc2)CC1	-0.3%	-1.4%	?
Cc1cc(=O)oc2cc(OCC(=O)N3CC(C)OC(C)C3)ccc12 (stereo unspecified)	1.7%	2.1%	-4.8
Cc1ccc(-n2nnc3c(=O)n(CC(=O)OCc4ccccc4)cnc32)cc1	-3.1%	3.0%	-12.7
C/C(=C\c1ccccc1)C(=O)N1CCN(c2cccc(C(F)(F)F)c2)CC1	·	-2.4%	-91.0*
OCCNc1nc(Nc2ccccc2)nc(Nc2ccccc2)n1	9.7%	-4.4%	1.9
Cc1ccc(CNC(=O)c2ccc(NC(=O)CCS(=O)(=O)c3cccs3)cc2)cc1	-6.1%	1.5%	?
CCOC(=O)N1CCC(N2C(=O)c3ccccc3C2Nc2cccnc2)CC1 (stereo unspecified)	-3.9%	0.5%	-85.7*
CCC(C)NC(=O)C1CCCCN1S(=O)(=O)c1ccc(F)cc1 (stereo unspecified)	2.1%	-0.9%	?
Cc1ccc2cc(CN(CC3CCCO3)S(=O)(=O)c3cccc4nsnc34)c(=O)[nH]c2c1 (stereo unspecified)	10.8%	2.5%	-20.3
COc1ccc(NC(=O)C(c2ccc(OC)cc2)N(C)C(=O)CC2NC(=O)NC2=O)cc1 (stereo unspecified)	·	-2.2%	?
O=c1c(-c2ccccc2)nc2cnc(N3CCNCC3)nc2n1Cc1cccs1	27.7%	4.3%	·
O=C(c1ccco1)N(Cc1cccs1)C1CCS(=O)(=O)C1 (stereo unspecified)	0.2%	6.0%	38.5
O=C(NCc1ccc2c(c1)OCO2)C12CN(Cc3ccccc3)CC1C(c1cccc([N+](=O)[O-])c1)=NO2 (stereo unspecified)	-0.7%	-0.9%	-86.7*
CCOC(=O)C(C(=O)OCC)C(C)(C)/C(C)=N\Nc1ccc([N+](=O)[O-])cc1[N+](=O)[O-]	·	0.5%	?
COc1ccc(CCNC(=O)C2CCN(S(=O)(=O)c3cc(OC)ccc3OC)CC2)cc1	-1.0%	1.1%	-83.4*
SMILES	ALOX15B inhib	ALOX12 inhib	PNC assembly inh
COc1ccc(-c2nnc(SC)n2C)cc1	-5.2%	-3.1%	26.3
CCCCN1CCc2c([nH]c3ccc(C)cc23)C1=O	-13.7%	-7.1%	-100.0*
COc1ccccc1-c1cc(-c2ccccc2)nc(SC(C(N)=O)c2ccccc2)c1C#N (stereo unspecified)	15.8µM*	-5.0%	7.8
CCOC(=O)C1(C)/C(=N/Nc2ccccc2Cl)C(=O)C(=O)N1c1ccccc1 (stereo unspecified)	?	?	-24.2
CCCCN(C)CC(O)Cn1cc(/C=C/C(=O)c2cccs2)c2ccccc21 (stereo unspecified)	·	-6.3%	-100.0*
Cc1noc(C)c1C(=O)N1CCN(Cc2ccccc2)CC1	1.5%	-1.0%	-8.7
COc1cccc(-c2cc(C(=O)NCCCn3ccnc3)no2)c1	32.3%	11.4%	-26.1
